Screening data from PubChem BioAssay.
DRD3 antagonist – D3 dopamine receptor (human) antagonism; P35462; D3R cells, DiscoveRx beta-arrestin luminescence, antagonist mode; hits give low values; max response, negative = inhibition, %; actives 2.5% (n = 360,000); AID 652054; in the data active = max response below about -50%; inconclusive = no clear call, values can overlap the other calls; also: % is scaled to controls: 0 for no effect and ±100 for the full control effect
Target sequence (P35462 whole entry, looked up): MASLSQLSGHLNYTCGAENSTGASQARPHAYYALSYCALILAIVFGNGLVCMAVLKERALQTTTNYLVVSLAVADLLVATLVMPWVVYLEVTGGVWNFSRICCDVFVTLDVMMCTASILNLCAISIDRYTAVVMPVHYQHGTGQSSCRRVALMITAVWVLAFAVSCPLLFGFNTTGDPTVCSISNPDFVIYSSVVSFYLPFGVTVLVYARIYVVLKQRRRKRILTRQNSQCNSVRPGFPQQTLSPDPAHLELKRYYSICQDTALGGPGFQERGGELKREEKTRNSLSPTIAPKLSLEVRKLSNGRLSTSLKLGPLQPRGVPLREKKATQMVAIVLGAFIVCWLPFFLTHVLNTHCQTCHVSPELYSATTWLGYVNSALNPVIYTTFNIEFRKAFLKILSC
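Cells plated overnight at 1500 cells/well, then exposed to library compounds with dopamine controls for 90 minutes at 37 degrees C. DiscoveRx reagent added for 30–60 minutes at room temperature; luminescence read, quantitative HTS format.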
KB-3-1 tox – KB-3-1 parental cell cytotoxicity. KB-3-1 viability, CellTiter-Glo ATP luminescence, 72 h. Potency, µM (series often up to 46.1 µM), hits mostly cytotoxic. actives 1.4% (n = 400,000). AID 1347075; also: potency is read from the fitted curve at half-maximal effect; % is scaled to controls: 0 for no effect and ±100 for the full control effect; nearly all actives have a fitted effect of over 60% in size
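KB-3-1 cells, DMEM (no phenol red) + 10% FBS; compound by pin transfer, 72 h, 37 °C. Readout: CellTiter-Glo luminescence after 10 min. Data normalized, curve-fitted.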
SW480 rereplic – DNA re-replication induction in SW480 cells | SW480 DNA re-replication, Hoechst DNA content imaging, 48 h | Potency, µM (top dose mostly 46.1 µM), without a hit: at the top dose re-replication activation, hits mostly activators | actives 1.8% (n = 340,000) | AID 624297; also: potency is read from the fitted curve at half-maximal effect; % of control where 0% means no effect; nearly all actives have a fitted effect of over 55% in size
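Image-based DNA-content assay: after two days of treatment, nuclei were labelled with the DNA dye Hoechst and imaged, and hits were compounds raising the count of nuclei showing high fluorescence intensity.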
MCF10A rereplic – inducers of DNA re-replication in MCF 10A breast cells | MCF 10A DNA re-replication, Hoechst nuclear intensity, 48 h | Potency, µM (titrated, usually from 46.1 µM), for inactives: at the top dose activity, positive = re-replication, most hits filed as activators | actives 2.9% (n = 350,000); also: potency is read from the fitted curve at half-maximal effect; % of control where 0% means no effect; nearly all actives have a fitted effect of over 50% in size
KB-V1 MDR tox – kills drug-selected multidrug resistant KB-V1 cells | KB-V1 MDR cells viability, CellTiter-Glo, 72 h | Potency, µM (doses to about 46.1 µM), actives largely listed as cytotoxic | actives 3.4% (n = 400,000); also: potency is read from the fitted curve at half-maximal effect; % is scaled to controls: 0 for no effect and ±100 for the full control effect; nearly all actives have a fitted effect of over 60% in size
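KB-V1 MDR subline cells in DMEM (phenol-red free, 10% FBS) exposed to compounds in qHTS concentration series for 72 h at 37 degrees C. Viability read by CellTiter-Glo luminescence; concentration-effect curves fitted after normalization and correction.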
DRD3 agonist – agonists of human D3 dopamine receptor; P35462; D3R DiscoveRx beta-arrestin cells, luminescence, 90 min; max activation, %; actives 0.58% (n = 410,000); in the data active = max activation above about 30%; also: 0% is about no effect
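Cells at 1500/well, incubated overnight, then treated with pinned compounds (dopamine as control) for 90 min at 37 degrees C. DiscoveRx reagent added for 30 - 60 minutes at room temperature; luminescence read.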
Starred values were filed as active, the others as inactive; i = inactive; ? = inconclusive; / = no result shown; ! = repeats disagree. This is a sample that favours compounds with a hit; in the whole collection about 8.9% have one here. Unless noted, calls follow the shape of the dose curve; as a rule, active = well fitted curve in the direction sought with a large enough effect; inconclusive = small, poorly fitted or top-dose-only effect, or another doubt; inactive = no such curve, though single readings can be large; an effect the other way counts as inactive or inconclusive.

SMILES	DRD3 antagonist	KB-3-1 tox	SW480 rereplic	MCF10A rereplic	KB-V1 MDR tox	DRD3 agonist
CCOC(=O)[C@@H](N)CS	/	/	-3%	-3%	/	-29
CC(=O)Nc1cccc(NC(=O)Cn2cnc3c2c(=O)n(C)c(=O)n3C)c1	/	i	/	/	i	-12
CC(C)CN(CCCNC(=O)c1cc(=O)[nH]c2ccc(S(=O)(=O)N3CCCCCC3)cc12)CC(C)C	/	i	/	/	i	0
CCN1CCc2nc(N)oc2CC1	-16	i	7%	-4%	i	41*!
COCCn1c(N)c(C(=O)Nc2sc3c(c2C(=O)OC)CCCC3)c2nc3ccccc3nc21	20	i	1%	1%	i	10
Cc1cccc(N=C2Sc3nc4c(C)c(C)ccc4cc3CN2CCN2CCOCC2)c1	23	i	1%	12µM*	i	9
C=C1C(=O)C23CCC4C(C)(C(=O)OC)CCCC4(C)C2CCC1(O)C3 (stereo not drawn)	-106*	?	1.2µM*	2.3µM*	18µM*	-29
O=C(Nc1cccc(N2CCCC2)c1)c1cccs1	-51*	i	8%	9%	i	-33
O=C(Nc1ccc(S(=O)(=O)Nc2ncccn2)cc1)c1cc(=O)c2ccccc2o1	/	i	/	/	i	6
Cc1ccc(C(=O)NC(=S)Nc2cccc3c(C)cc(C)nc23)cc1	-4	?	-1%	?	15µM*	1
Cc1cnc(C(=O)N(c2ccc(N3CCOCC3)cc2)C2C(=O)Nc3ccccc3N=C2c2ccc(F)cc2)cn1 (stereo not drawn)	-22	i	/	/	i	3
OCCNCCOc1ccccc1-c1ccccc1	-76*	i	6%	-2%	i	-24
O=c1cc(-c2ccc(F)cc2)oc2ccccc12	3	?	-2%	11%	13µM*	2
NC(=O)c1ncn([C@@H]2O[C@H](CNC(=O)[C@H](N)CSCc3ccccc3)[C@@H](O)[C@H]2O)n1	31	i	4%	-4%	i	16
c1ccc(N/N=C(\Cc2nc3ccccc3[nH]2)c2ccccc2)cc1	4	i	15%	?	i	1
Cc1ccc2c(c1)c(=O)c1ccccc1n2CCCC(=O)Nc1cc(Cl)ccc1C	/	?	/	/	i	14
Cc1ccc(C)c(-n2c3nc(=O)[nH]c(=O)c-3cc3cc([N+](=O)[O-])ccc32)c1	?	23µM*	3.2µM*	?	i	-14
Cc1cc(Nc2ccc(Cl)cc2)n(-c2ccccc2)n1	2	i	-2%	?	i	-3
Cc1ccccc1NC(=O)Nc1nnc(Cc2ccc([N+](=O)[O-])cc2)s1	4	i	13%	6%	i	0
COc1ccc(C(=O)Nc2nnc(-c3cccs3)s2)cc1	-12	5.2µM*	?	?	?	-4
O=C1OCCN1C(=O)[C@H]1[C@H](c2ccc([N+](=O)[O-])cc2)C(c2ccc(F)cc2)=NN1c1ccc(Br)cc1	22	i	-1%	-31%	i	-21
OCCCNc1nc(-c2ccc(Cl)cc2)nnc1-c1ccc(Br)cc1	-3	23µM*	3%	0%	i	-3
CCOC(=O)c1c(CN2CCOCC2)n(-c2ccccc2)c2cc(Br)c(OC)cc12	26	?	?	23µM*	18µM*	1
C=CCN1C(c2cccc(C(F)(F)F)c2)=CS/C1=C(/C#N)c1nnc(N2CCOCC2)n1-c1ccccc1	-10	?	-33%	?	4.1µM*	13
O=C(CCNC(=O)c1ccc(Cl)cc1)NC1CCCCCC1	6	/	-2%	?	/	-4
SMILES	DRD3 antagonist	KB-3-1 tox	SW480 rereplic	MCF10A rereplic	KB-V1 MDR tox	DRD3 agonist
COc1cccc(CC(=O)Nc2ccc3nc(C)sc3c2)c1	3	i	9.2µM*	-9%	?	2
CC1(C)C(=O)N(CC(=O)Nc2ccc(Br)cc2F)c2ccccc21	/	i	/	/	i	-1
CN(C)c1ccc(CNC(=O)Cc2ccc(NC(=O)N3CCCCc4ccccc43)cc2)cc1	/	i	/	/	i	-1
CCN(CC)CCOC(=O)c1ccc(NC(=O)CCCN2C(=O)S/C(=C/c3ccc(OC)cc3)C2=S)cc1	-83*	i	22µM*	?	i	-19
Cc1ccc(-c2[nH]c3cc(C(=O)NCCCn4ccnc4)ccc3c(=O)c2O)cc1	-64*	i	-6%	-1%	i	7
CCOC(=O)c1nnc(-c2cccs2)nc1Oc1ccccc1C(=O)OC	-24	?	1%	?	i	0
CN1C(=O)c2cccc3c(N(C)C)ccc(c23)C1=O	6	i	-9%	7%	12µM*	1
COc1ccccc1N(CC(O)COc1ccccc1)S(=O)(=O)c1ccccc1 (stereo not drawn)	3	i	?	6%	13µM*	18
Cc1sc(-n2c(C)cc(/C=C3\SC(=S)NC3=O)c2C)c(C#N)c1C	-71*	?	8.2µM*	-2%	i	-21
O=C1c2ccccc2C(=O)c2c1ccc(C(=O)N1CCCCC1)c2NCCO	-7	i	1%	-2%	?	-11
CC(C)(C)c1ccc(C(=O)Nc2ccc(-c3nc4ccccc4o3)c(O)c2)cc1	/	?	/	/	i	4
CC(C)(Cc1ccc(O)cc1)NC(=O)CC(=O)N/N=C/c1ccc([N+](=O)[O-])cc1	7	i	-14%	-1%	i	2
CC(C)(C)c1ccc(S(=O)(=O)c2cnc(SCC(=O)Nc3ccc4c(c3)OCCO4)[nH]c2=O)cc1	/	/	/	/	/	1
CC(OC(=O)C1CCN(S(=O)(=O)c2ccc(C(C)(C)C)cc2)CC1)C(=O)N1CCOCC1 (stereo not drawn)	-2	i	1%	?	16µM*	-4
Cc1ccc(OCC(=O)Nc2oc(-c3ccccc3)c(-c3ccccc3)c2C#N)cc1	-27	i	-1%	16µM*	i	8
CCOc1ccccc1N(C)C(=O)c1cc(S(=O)(=O)NCCc2ccc(Cl)cc2)ccc1F	/	?	/	/	i	-2
COc1ccc(-c2sc3ccc(N4CCOCC4)cc3c2C#CC2(O)CCCCC2)cc1	74	?	?	?	i	11
